Shown are actives, neighbours in structure and some others; about 19% of the full set was active somewhere.
DT40 TDP1 no CPT: qHTS for Inhibitors of human tyrosyl-DNA phosphodiesterase 1 (TDP1): qHTS in cells in absence of CPT; DT40 Tdp1-/- hTDP1 cells, no CPT, ATP luminescence, 48 h; Potency, µM (titrated, usually from 46.2 µM), for inactives: at the highest dose activity change, negative = growth inhibition, actives largely listed as inhibitors; 420,000 compounds, 15% hits; note: nearly all actives have a fitted effect of over 55% in size
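Chicken DT40 Tdp1-/- cells complemented with human TDP1, screened without camptothecin (DMSO vehicle only), 400 cells/well. Compounds pin-transferred, cells incubated at 37 °C for at least 48 hr. Growth read as ATP-dependent luminescence (CellTiter-Glo, 30 min at RT).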
RORgamma inh: ROR gamma (mouse) transcription inhibition | Drosophila S2 Gal4-RORgamma UAS-luciferase reporter, 20 h | Potency, µM (highest dose often 53.6 µM), for inactives: top-dose activity change, negative = inhibition, usual class: inhibitors | 310,000 compounds, 5.4% hits | AID 2551; note: nearly all actives have a fitted effect of over 60% in size
Target sequence (P51450 whole entry, looked up, the tested form may be a part): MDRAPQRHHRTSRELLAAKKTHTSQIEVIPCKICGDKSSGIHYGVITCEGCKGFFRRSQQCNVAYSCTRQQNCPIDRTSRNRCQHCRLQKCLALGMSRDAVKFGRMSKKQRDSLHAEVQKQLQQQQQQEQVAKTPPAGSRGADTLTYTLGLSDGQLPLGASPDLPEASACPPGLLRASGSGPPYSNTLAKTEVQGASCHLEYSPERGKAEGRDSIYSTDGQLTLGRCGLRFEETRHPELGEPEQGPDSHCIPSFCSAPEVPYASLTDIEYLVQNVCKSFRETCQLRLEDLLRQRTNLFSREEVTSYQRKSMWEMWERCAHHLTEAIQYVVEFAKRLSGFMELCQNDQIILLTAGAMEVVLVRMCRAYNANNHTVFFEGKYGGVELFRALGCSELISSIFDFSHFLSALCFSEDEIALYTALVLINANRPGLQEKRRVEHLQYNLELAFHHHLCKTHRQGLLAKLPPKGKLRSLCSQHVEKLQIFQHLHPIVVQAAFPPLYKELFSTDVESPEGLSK
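Read-out: Photinus luciferase luminescence; inhibitors lower reporter signal. Insect Schneider cells with Gal4-ROR gamma fusion under metallothionein promoter, UAS reporter; 700 uM final copper sulfate induction, 20 hr, ambient temperature.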
Gal4-VP16 FLuc: Gal4-VP16 reporter inhibition counter-screen; Drosophila S2 Gal4-VP16 UAS-luciferase, luminescence, 20 h; Potency, µM (highest dose often 53.6 µM), without a hit: top-dose activity, negative = inhibition, usual class: inhibitors; 310,000 compounds, 3.5% hits; AID 2546;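 note: Gal4-VP16 expression switched on by copper sulfate through the metallothionein promoter; nearly all actives have a fitted effect of over 50% in size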
TDP1 cell CPT: growth inhibition of DT40 Tdp1-/-;hTDP1 cells with camptothecin (screen for TDP1 inhibitors) | chicken DT40 Tdp1-/-;hTDP1 cells + 20 nM CPT, ATP luminescence, 48 h | Potency, µM (top dose mostly 46.2 µM), inactives show top-dose activity change, negative = growth inhibition, usual class: inhibitors | 420,000 compounds, 12% hits; note: nearly all actives have a fitted effect of over 55% in size
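Cell growth measured by CellTiter-Glo luminescence after a minimum 48 h, 37 C compound exposure with 20 nM CPT in Tdp1-knockout DT40 cells stably expressing hTDP1, seeded 400/well; qHTS titration format.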
TDP1 block: inhibitors of human tyrosyl-DNA phosphodiesterase TDP1. Q9NUW8. recombinant TDP1, AlphaScreen DNA substrate cleavage. Potency, µM (highest dose often 130 µM), inactives show at the highest dose activity change, negative = inhibition, most hits filed as inhibitors. 350,000 compounds, 0.28% hits; note: nearly all actives have a fitted effect of over 40% in size
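E. coli-derived human Tdp1, 1 nM final. Cpd preinc 15 min RT; substrate 15 nM final, 5 min RT; AS bead mix 10 ug/ml final, 10 min RT. Signal loss = tyrosine-FITC cleavage. No-enzyme wells = max signal.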
Numbers without * were called inactive; [ ] = another dose, or the depositor's remark. Calls come from the whole dose curve; as a rule, active = well fitted curve in the direction sought with a large enough effect; inconclusive = small, poorly fitted or top-dose-only effect, or another doubt; inactive = no such curve, though single readings can be large; an effect the other way counts as inactive or inconclusive. % is set by controls: 0 for no effect and ±100 for the full control effect; potency is the fitted concentration of half-maximal effect.

How did O=C(C1CC(=O)N(c2ccc3c(c2)OCCO3)C1)N1CCN(c2ccccc2)CC1 (stereo unspecified) do in these assays?
DT40 TDP1 no CPT: -28%; RORgamma inh: 2%; Gal4-VP16 FLuc: 5%; TDP1 cell CPT: -27%; TDP1 block: -9%

Results for CCOC(=O)C1CCN(C(=O)c2oc3ccc4c(c3c2C)C(O)CC2(CCCCC2)O4)CC1 (stereo unspecified) ?
DT40 TDP1 no CPT: inconclusive; RORgamma inh: 8%; Gal4-VP16 FLuc: 3%; TDP1 cell CPT: inconclusive; TDP1 block: 4%

How did O=C(CN1CCOCC1)NCCNC(=O)CN1CCOCC1 do in these assays?
DT40 TDP1 no CPT: -5%; RORgamma inh: 2%; Gal4-VP16 FLuc: -2%; TDP1 cell CPT: -8%; TDP1 block: 4%

How did COc1ccc(-c2cc(C(=O)N3CCc4ccccc4C3)no2)cc1 do in these assays?
DT40 TDP1 no CPT: inconclusive; RORgamma inh: -2%; Gal4-VP16 FLuc: -5%[10 µM]; TDP1 cell CPT: -10%; TDP1 block: 5%

What do the screens show for `Cc1ccc(/C=C2\CCC3=C2OC(N)=C(C#N)C3c2ccc(C)cc2)cc1` (stereo unspecified)?
DT40 TDP1 no CPT: 6.5µM*; RORgamma inh: -1%; Gal4-VP16 FLuc: -2%; TDP1 cell CPT: 4.6µM*; TDP1 block: 7%

What do the screens show for `COCCNc1nc(NCCOc2ccccc2Cl)c2sccc2n1`?
DT40 TDP1 no CPT: 16µM*; TDP1 cell CPT: 13µM*

Results for Cc1cc(C)nc(N2CCC(C(=O)NCc3ccccc3F)CC2)n1 ?
DT40 TDP1 no CPT: 13%; RORgamma inh: -19%; Gal4-VP16 FLuc: -3%; TDP1 cell CPT: 2%; TDP1 block: -1%

How did CC(OC(=O)c1ccc(Cl)c(S(=O)(=O)N2CCCC2)c1)C(=O)NC1CCCCC1C (stereo unspecified) do in these assays?
RORgamma inh: 45%; Gal4-VP16 FLuc: -28%; TDP1 block: 3%

How did O=C(/C=C/c1ccccc1Cl)Nc1ccc2c(c1)C(=O)NC2=O do in these assays?
DT40 TDP1 no CPT: -9%; RORgamma inh: -27%; Gal4-VP16 FLuc: -10%; TDP1 cell CPT: -19%; TDP1 block: -11%

What do the screens show for `O=C(NCCc1ccccc1)c1cc(S(=O)(=O)N2CCOCC2)ccc1F`?
DT40 TDP1 no CPT: -15%; RORgamma inh: 41%; Gal4-VP16 FLuc: 17%; TDP1 cell CPT: -8%; TDP1 block: 2%

Results for Cc1cccc(NC(=S)N/N=C2\CC(C)(C)Oc3ccc(O)cc32)c1 ?
DT40 TDP1 no CPT: 2.6µM*; RORgamma inh: 4.5µM*; Gal4-VP16 FLuc: 3.2µM*; TDP1 cell CPT: 3.7µM*; TDP1 block: 6%

Results for Nc1ccc(C2CCCc3nonc32)c2nonc12 (stereo unspecified) ?
DT40 TDP1 no CPT: -26%; RORgamma inh: -41%; Gal4-VP16 FLuc: 27%; TDP1 cell CPT: 11%; TDP1 block: -3%

Results for c1ccc(-n2ncc3c(N4CCCCC4)ncnc32)cc1 ?
DT40 TDP1 no CPT: -27%; RORgamma inh: 5µM*; Gal4-VP16 FLuc: 5.6µM*; TDP1 cell CPT: inconclusive; TDP1 block: -1%

How did CCN1CCN(CC(=O)Nc2nc3ccc(OC)cc3s2)CC1 do in these assays?
DT40 TDP1 no CPT: inconclusive; RORgamma inh: -19%; Gal4-VP16 FLuc: 9%; TDP1 cell CPT: 0%; TDP1 block: -6%

Results for O=C(Nc1ccccc1)Nc1ccc(Cl)c(S(=O)(=O)N2CCOCC2)c1 ?
DT40 TDP1 no CPT: inconclusive; RORgamma inh: inconclusive; Gal4-VP16 FLuc: -18%; TDP1 cell CPT: inconclusive; TDP1 block: -8%

How did O=C(N/N=C/c1cc([N+](=O)[O-])ccc1O)c1cccc2ccccc12 do in these assays?
RORgamma inh: 2.8µM*; Gal4-VP16 FLuc: 2.2µM*; TDP1 block: 1%

What do the screens show for `CCOc1ccc2cc(C#N)c(SCC(=O)N3CCC(C)CC3)nc2c1`?
DT40 TDP1 no CPT: 21µM*; RORgamma inh: -3%[0.365 µM]; TDP1 cell CPT: inconclusive; TDP1 block: 3%

Results for Cc1ccc(C2=NN(C(=O)c3ccco3)C(O)(C(F)(F)F)C2)cc1 (stereo unspecified) ?
DT40 TDP1 no CPT: inconclusive; RORgamma inh: inconclusive; Gal4-VP16 FLuc: inconclusive; TDP1 cell CPT: inconclusive; TDP1 block: 0%

How did Cc1ccccc1Cn1cnc2c([N+](=O)[O-])c(C)c(C)cc21 do in these assays?
DT40 TDP1 no CPT: inconclusive; RORgamma inh: 22%; Gal4-VP16 FLuc: -9%; TDP1 cell CPT: inconclusive; TDP1 block: 7%

How did CC(=O)N1CCN(c2ccc(NCc3ccc(C)cc3)cc2)CC1 do in these assays?
DT40 TDP1 no CPT: -9%; RORgamma inh: 1%; Gal4-VP16 FLuc: 5%; TDP1 cell CPT: -21%; TDP1 block: 5%

What do the screens show for `COc1ccc(CNC(=O)c2cc3sccc3n2Cc2ccc(F)cc2)cc1`?
DT40 TDP1 no CPT: inconclusive; TDP1 cell CPT: -25%; TDP1 block: 4%

Results for CC(=O)Nc1ccc(NC(=O)c2ccc3c(c2)NC(=O)c2ccccc2S3)cc1 ?
DT40 TDP1 no CPT: 5%; TDP1 cell CPT: -15%; TDP1 block: -1%

Results for CC(=O)Nc1cccc(-c2ccnc3c2CC(C)(C(=O)Nc2cccc(C(F)(F)F)c2)O3)c1 (stereo unspecified) ?
DT40 TDP1 no CPT: 16µM*; TDP1 cell CPT: 13µM*

What do the screens show for `CN(C)c1ncnc2ccc(-c3cccc(C#N)c3)cc12`?
DT40 TDP1 no CPT: inconclusive; RORgamma inh: 0%; Gal4-VP16 FLuc: -4%; TDP1 cell CPT: 26µM*

What do the screens show for `O=C(NCc1ccccc1)c1cccc(COc2ccc(Cl)cc2)c1`?
DT40 TDP1 no CPT: inconclusive; RORgamma inh: inconclusive; Gal4-VP16 FLuc: inconclusive; TDP1 cell CPT: -14%; TDP1 block: -5%

How did CC(C)(C)OC(=O)[C@H](Cc1ccccc1)NC(=O)c1nc[nH]c1C(=O)N[C@@H](CCCCN)C(=O)OC(C)(C)C do in these assays?
DT40 TDP1 no CPT: 16µM*; TDP1 cell CPT: inconclusive; TDP1 block: 2%

Results for COC(=O)C1(CC2CC(c3ccccc3)=NO2)CCN(C(=O)OC(C)(C)C)CC1 (stereo unspecified) ?
DT40 TDP1 no CPT: 21µM*; TDP1 cell CPT: inconclusive

Source: PubChem
